From PubChem BioAssay AID463173 (ICCB-Longwood Screening Facility, Harvard Medical School, 2010)
About 4,300 (8.3%) of roughly 52,000 compounds were called active. Shown is part of a subset that was picked to be rich in actives. Unmarked numbers belong to inactive results. Cut-off read from the data, not from the text of the source: active = survival mostly below about 52% (no sharp cut-off); inactive = mostly above about 56%.

Tested on: DeltatarO mutant
Experiment: S. aureus survival, RN4220 and DeltatarO strains – OD600, teichoic acid synthesis inhibitors, primary screen (AID 463173)
Details: S. aureus RN4220 wild type/DeltatarO growth, OD600, 18 h, hits give low values, screened at 18.75 µg/mL (by protocol)

Q: `Cc1nc2nc(SCC(=O)NC(C)c3ccccc3)nn2c(C)c1Cc1c(F)cccc1Cl` (centres undefined) was tested. Which survival did it give?
A: 68%

Q: Which survival does the source give for `COc1cc2c(cc1NC(=O)COc1ccc(Br)cc1C)oc1ccccc12` here?
A: 119%

Q: For `CCOc1ccc(NS(=O)(=O)c2ccc3c4c(cccc24)C(=O)N3)cc1`, which survival is on record?
A: 83%

Q: `COc1ccccc1CNC(=O)Cn1ncc2c(=O)oc3ccc(C)cc3c21` was tested. Which survival did it give?
A: 78%

Q: Which survival does the source give for `CCOC(=O)c1c(NC(=O)c2cc3nc(-c4ccc(Br)cc4)cc(C(F)(F)F)n3n2)sc(C(C)=O)c1C` here?
A: 83%

Q: With `CCOc1ccccc1NC(=O)c1c(NC(=O)C(C)Oc2ccc(Cl)cc2)sc2c1CCCCC2` (centres undefined) as the compound, how does the survival read?
A: 83%

Q: For `COC(=O)c1ccc(NC(=O)c2cc3cc(C)ccc3n2C)cc1`, which survival is on record?
A: 66%

Q: Which survival does the source give for `COc1cccc(-n2nnc3c(sc4nc(C)cc(C)c43)c2=O)c1` here?
A: 91%

Q: How did the survival turn out when `Cc1ccc(C)c(NC(=O)CN2C(=O)COc3ccc(Cl)cc32)c1` was run?
A: 69%

Q: Which survival does the source give for `Cc1cc(N2CCN(c3cccc(C)c3C)CC2)n2cnnc2n1` here?
A: 99%

Q: `CCCCCSc1nnc(-c2ccc(Br)cc2)o1` was tested. Which survival did it give?
A: -1% (active)

Q: How did the survival turn out when `CCOc1ccccc1NC(=O)c1cc2c(Cl)nc3ccccc3c2s1` was run?
A: 41% (active)

Q: How did the survival turn out when `CCN1C(C(=O)c2ccccc2)=C(OC(=O)COc2ccc(OC)cc2)c2ccccc2S1(=O)=O` was run?
A: 60%

Q: Which survival does the source give for `O=C(OCc1ccccc1F)c1ccc(-c2nnn(Cc3ccccc3)n2)cc1` here?
A: 122%

Q: With `O=C(COc1ccccc1)OCc1cc(=O)n2nc(-c3cccs3)sc2n1` as the compound, how does the survival read?
A: 88%

Q: Which survival does the source give for `Cc1cccc(OCc2nnc(SCC(N)=O)o2)c1` here?
A: 91%

Q: With `Cc1cc(-c2nc3ncccc3o2)ccc1NC(=O)c1ccc(Cl)cc1` as the compound, how does the survival read?
A: 76%

Q: `Cc1cccc(NC(=O)CSc2nc3c(sc4ccccc43)c(=O)n2CCCC(=O)NC2CCCC2)c1` was tested. Which survival did it give?
A: 87%

Q: `COC(=O)c1c(NC(=O)c2cc(=O)c3c(C)cc(C)cc3o2)sc2c1CCCC2` was tested. Which survival did it give?
A: 61%

Q: Which survival does the source give for `CCCS(=O)(=O)Nc1cc(-c2cn3cccc(C)c3n2)ccc1C` here?
A: 59%

Q: For `CCC(=O)NC(c1ccccc1OC)c1cc(Cl)c2cccnc2c1O` (centres undefined), which survival is on record?
A: 68%

Q: For `CCC(CC)C(=O)Nc1ccc(C(=O)OCc2cc(=O)n3nc(C4CC4)sc3n2)cc1`, which survival is on record?
A: 80%

Q: With `COc1cc(CNCCSc2nnnn2C)ccc1OCc1ccccc1` as the compound, how does the survival read?
A: 73%

Q: `O=C(Nc1ccc(C(F)(F)F)cc1)C1(c2cccs2)CCOCC1` was tested. Which survival did it give?
A: 87%

Q: `Cc1cccc(-c2nc3ccccc3n2Cc2ccccc2)c1` was tested. Which survival did it give?
A: 0% (active)

Q: Which survival does the source give for `Cc1ccccc1OCCn1c(-c2ccc(Cl)cc2)nc2ccccc2c1=O` here?
A: 57%

Q: `CC(=O)c1ccc(N2CCN(C(=O)c3ccc(Cn4c(=O)[nH]c5ccccc5c4=O)cc3)CC2)cc1` was tested. Which survival did it give?
A: 100%

Q: With `CCN(CC)CCOC(=O)c1ccc(Nc2c3c(nc4ccccc24)CCC3)cc1` as the compound, how does the survival read?
A: 94%

Q: With `CCOc1ccccc1CNC(=O)CCn1c(=O)c2cccn2c2ccc(F)cc21` as the compound, how does the survival read?
A: 46%

Q: `COc1ccc2cc(C(=O)NCc3ccc4c(c3)CCN4C(=O)c3ccc(C)cc3)[nH]c2c1` was tested. Which survival did it give?
A: 75%

Q: How did the survival turn out when `O=C(CSc1ccccc1)Nc1ccc2c(c1)OCO2` was run?
A: 100%

Q: Which survival does the source give for `Cc1ccc(-c2noc(CNS(=O)(=O)c3ccc(F)cc3)n2)cc1` here?
A: 81%

Q: `CCOc1ccc(-n2c(=O)c3c(C)c(C(=O)N(C)C)sc3n(CC(=O)Nc3c(C)cc(C)cc3C)c2=O)cc1` was tested. Which survival did it give?
A: 72%

Q: With `CCOC(=O)C1CCN(C(=O)c2ccc3c(=O)n4nc(Nc5cc(C)ccc5C)sc4nc3c2)CC1` as the compound, how does the survival read?
A: 84%

Q: `Cc1cc(F)ccc1NC(=O)CCS(=O)(=O)c1ccc2c(c1)CC(C)N2C(=O)C1CC1` (centres undefined) was tested. Which survival did it give?
A: 81%

Q: For `NS(=O)(=O)c1ccc(CCNC(=O)c2nc(SCc3ccccc3F)ncc2Cl)cc1`, which survival is on record?
A: 45%

Q: `Cc1cccc(-c2noc(CCCC(=O)NCc3ccco3)n2)c1` was tested. Which survival did it give?
A: 42% (active)

Q: `CC(C)CC(=O)Nc1nnc2n1CCS2` was tested. Which survival did it give?
A: 99%

Q: Which survival does the source give for `CC(Oc1ccccc1)C(=O)Nc1ccc(C(=O)OCc2cc(=O)n3ccsc3n2)cc1` (centres undefined) here?
A: 87%

Q: Which survival does the source give for `CCCNC(=O)c1c(NC(=O)c2ccc(C)cc2)sc2c1CCCCC2` here?
A: 65%

Q: How did the survival turn out when `CCc1nn(CCCC(=O)NCc2ccc(OC(C)C)cc2)c(=O)c2cc3occc3n12` was run?
A: 77%

Q: Which survival does the source give for `O=C(CSc1nc2ncccc2[nH]1)Nc1cc(F)ccc1F` here?
A: 86%

Q: With `COc1ccc(OC)c(NC(=O)CSC2=Nc3ccccc3C3=NC(CCC(=O)NCc4ccccc4)C(=O)N23)c1` (centres undefined) as the compound, how does the survival read?
A: 0% (active)

Q: Which survival does the source give for `Cn1c(=O)oc2cc(S(=O)(=O)N3CCC(C(=O)NCc4ccccc4Cl)CC3)ccc21` here?
A: 125%

Q: How did the survival turn out when `Cc1nn(C)c2c1c(-c1ccccc1)cc(=O)n2CC(=O)NC(C)(C)C` was run?
A: 113%

Q: How did the survival turn out when `COc1ccc(-c2c(C)c3cc(OC(=O)N4CCOCC4)ccc3oc2=O)cc1OC` was run?
A: 47% (active)

Q: How did the survival turn out when `Cc1ccc(OCC(=O)Nc2ccc3nc(SCC(=O)Nc4ccc(C)cc4C)sc3c2)cc1` was run?
A: 73%

Q: How did the survival turn out when `CC(C)c1ccc2oc(-c3cc(NC(=O)c4cccnc4)ccc3Cl)nc2c1` was run?
A: -2% (active)

Q: For `COc1cccc(NC(=O)c2oc3ccccc3c2NC(=O)COc2ccccc2C)c1`, which survival is on record?
A: 122%

Q: How did the survival turn out when `O=C(NCCCN1CCN(c2ccccc2F)CC1)C1COc2ccccc2C1` (centres undefined) was run?
A: 92%

Q: With `Cc1cccc(NS(=O)(=O)c2ccc3c(c2)CCN3C(=O)C2CCC2)c1` as the compound, how does the survival read?
A: 69%

Q: Which survival does the source give for `Cc1ccc(Cn2nnc3c(=O)[nH]c(C4CCN(S(=O)(=O)/C=C/c5ccccc5)CC4)nc32)cc1` here?
A: 89%

Q: `CC(C)CCOc1ccccc1Cn1c(=O)sc2ccccc21` was tested. Which survival did it give?
A: 3% (active)

Q: For `O=C(CSc1nccn1Cc1ccc(Cl)cc1)Nc1ccc2c(c1)OCCO2`, which survival is on record?
A: 94%

Q: `Cc1c(C(=O)Nc2ccc(F)cc2)oc2ccc(S(=O)(=O)N3CCCCCC3)cc12` was tested. Which survival did it give?
A: 99%

Q: How did the survival turn out when `CC(C)C(=O)c1cn(CC(=O)NCc2cccs2)c2ccccc12` was run?
A: 88%

Q: Which survival does the source give for `Cc1cc(C)cc(C(=O)N(Cc2nc(-c3ccc(Cl)cc3)no2)C(C)C)c1` here?
A: 14% (active)

Q: Which survival does the source give for `COc1ccc(S(=O)(=O)N(CCc2ccccc2)CC(=O)Nc2cc(C)cc(C)c2)cc1OC` here?
A: 54%

Q: With `Cc1cccc(OC(=O)c2cc(-c3ccc(C)c(C)c3)on2)c1` as the compound, how does the survival read?
A: -2% (active)

Q: `CC(CNC(=O)Cn1ccc2cc(S(=O)(=O)N3CCCCCC3)ccc21)c1ccccc1` (centres undefined) was tested. Which survival did it give?
A: 109%

Q: With `COC(=O)c1ccccc1NC(=O)CSc1nc(-c2ccccc2)cc(C(F)(F)F)n1` as the compound, how does the survival read?
A: 25% (active)

Q: `Cc1ccc(CCNC(=O)c2c(C)oc3nc(C)nc(N4CCOCC4)c23)cc1` was tested. Which survival did it give?
A: 106%

Q: `COc1cccc(C(=O)Nc2ccccc2-c2nc3ccccc3s2)c1` was tested. Which survival did it give?
A: 33% (active)

Q: How did the survival turn out when `Cc1ccc(-n2ncc3c(NCCCc4ccccc4)ncnc32)cc1` was run?
A: 89%
